Results on seven compounds are retold here after PubChem BioAssay (NCI).

Common to all, as to experiment: NCI-60 one-dose screen, 48 h (100 = growth as untreated, 0 = no growth, -100 = all killed)
The subject of one assay is HT29 colon. The note with it: 10 µM.
The subject of the next assay is SNB-75 CNS. To be noted: 10 µM.
The next assay relates to SNB-19 CNS. To be noted: 10 µM.
The test system of a further assay is U251 CNS. To be noted: 10 µM.
A further assay has as its system PC-3 prostate. To be noted: 10 µM.
The test system of a further assay is SK-MEL-5 melanoma. To be noted: 10 µM.
Another assay relates to UACC-62 melanoma.
The next assay has as its system LOX IMVI melanoma. The note with it: 10 µM.
The subject of another assay is SK-MEL-28 melanoma. The note with it: 10 µM.
The test system of another assay is SK-MEL-2 melanoma. The note with it: 10 µM.
The next assay concerns EKVX NSCLC. To be noted: 10 µM.
For a further assay, the system named is SN12C renal. The note with it: 10 µM.
A further assay concerns UO-31 renal. The note with it: 10 µM.
For the next assay, the system named is TK-10 renal.
The test system of another assay is ACHN renal. The note with it: 10 µM.
In the next assay the test system is CAKI-1 renal. The note with it: 10 µM.
A further assay deals with HL-60(TB) leukemia. The note with it: 10 µM.
For a further assay, the system named is CCRF-CEM leukemia. The note with it: 10 µM.
Another assay concerns A498 renal. The note with it: 10 µM.
Another assay relates to HCT-15 colon. To be noted: 10 µM.

“And” between values parts separate entries of the source, which are not always exact repeats. Equal entries are not always repeated. Compounds without any hit were thinned out: in the full panel of roughly 83,000, 20% have a hit.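 The test compound was applied at a single concentration to cells in 96-well plates for 48 hours, and percent growth was recorded.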 The source made the active and inactive calls. Rule for the calls: active = growth percent below 10; inactive = the rest.

With `[O-][n+]1ccccc1S`, the growth is 4.75% (active) in the assay with HT29 colon; 56.5% (inactive) in the assay on SNB-75 CNS; 59.9% (inactive) in the assay on SNB-19 CNS; 29.9% (inactive) in the assay on U251 CNS; 30.8% (inactive) with PC-3 prostate; 48.9% (inactive) in the assay on SK-MEL-5 melanoma. Moreover, the growth in the assay on UACC-62 melanoma (10 µM unless noted) is 13.6% (inactive); in the assay on LOX IMVI melanoma it was 1.84% (active); in the assay on SK-MEL-28 melanoma, 34.1% (inactive); in the assay with SK-MEL-2 melanoma, 41.2% (inactive); in the assay with EKVX NSCLC it was 72.7% (inactive); in the assay with SN12C renal, 58.7% (inactive). Further, the growth is 62% (inactive) with UO-31 renal; 37.2% (inactive) in the assay with TK-10 renal (10 µM unless noted); 32.2% (inactive) with ACHN renal; 37.9% (inactive) in the assay with CAKI-1 renal; 109% (inactive) with HL-60(TB) leukemia; 8.62% (active) in the assay on CCRF-CEM leukemia.

With `C/C(=C\c1ccc(Cl)c(Cl)c1)[N+](=O)[O-]`, the growth was -52.3% (active) and 102% (inactive) with HT29 colon; 90.3% (inactive) in the assay on SNB-75 CNS; 87.4% (inactive) and 103% (inactive) in the assay with SNB-19 CNS; -23.9% (active) and 87.8% (inactive) in the assay with U251 CNS; -35% (active) and 85.2% (inactive) in the assay with PC-3 prostate; 84.5% (inactive) and 101% (inactive) with SK-MEL-5 melanoma. The growth was 13.5% (inactive) and 92.4% (inactive) in the assay with UACC-62 melanoma (10 µM unless noted); -75.1% (active) and 90.1% (inactive) in the assay with LOX IMVI melanoma; -24.5% (active) and 103% (inactive) with SK-MEL-28 melanoma; 18.1% (inactive) and 95.5% (inactive) in the assay with SK-MEL-2 melanoma; 94.6% (inactive) in the assay on EKVX NSCLC; -43.4% (active) and 101% (inactive) in the assay with SN12C renal. Moreover, the growth is -84.4% (active) and 97.6% (inactive) in the assay with UO-31 renal; 4.82% (active) and 91.4% (inactive) in the assay on TK-10 renal (10 µM unless noted); -70.7% (active) and 105% (inactive) in the assay with ACHN renal; -26.5% (active) and 83.5% (inactive) in the assay on HL-60(TB) leukemia; 8.59% (active) and 85.4% (inactive) in the assay with CCRF-CEM leukemia.

As for `COc1cc2c(c(OC)c1OC)-c1ccc(O)c(=O)cc1[C@@H](NC(C)=O)CC2`, the growth with HT29 colon is 29.9% (inactive); in the assay with SNB-75 CNS, 67.5% (inactive); in the assay with SNB-19 CNS it was 38% (inactive); in the assay on U251 CNS, 24.6% (inactive); in the assay with PC-3 prostate, 25.2% (inactive); in the assay on SK-MEL-5 melanoma it was 55.8% (inactive). The growth was 55.2% (inactive) in the assay on UACC-62 melanoma (10 µM); -41.5% (active) with UACC-62 melanoma (100 µM); 44.1% (inactive) in the assay with LOX IMVI melanoma; 68.3% (inactive) with SK-MEL-28 melanoma; 47.9% (inactive) in the assay with SK-MEL-2 melanoma; 60% (inactive) with SN12C renal. In addition, the growth was 53.3% (inactive) in the assay with UO-31 renal; 64.4% (inactive) in the assay on TK-10 renal (10 µM); 12.6% (inactive) with TK-10 renal (100 µM); 61.2% (inactive) in the assay on ACHN renal; 26.6% (inactive) in the assay on CAKI-1 renal; 36% (inactive) in the assay on HL-60(TB) leukemia. Further, the growth with CCRF-CEM leukemia is 16.2% (inactive).

Turning to `CC/C(=C/c1ccc(OC)cc1OC)[N+](=O)[O-]`, the growth with HT29 colon was -1.29% (active); in the assay with SNB-75 CNS, 44.9% (inactive); in the assay on SNB-19 CNS, 41.6% (inactive); in the assay on U251 CNS, 43.5% (inactive); in the assay on PC-3 prostate it was 50% (inactive); with SK-MEL-5 melanoma, 38.1% (inactive). Moreover, the growth is -36.2% (active) in the assay with UACC-62 melanoma (10 µM unless noted); -85.1% (active) in the assay on LOX IMVI melanoma; 2.66% (active) in the assay with SK-MEL-28 melanoma; 34.4% (inactive) with SK-MEL-2 melanoma; 79.9% (inactive) with EKVX NSCLC; 15.9% (inactive) in the assay on SN12C renal. Also, the growth was 28.1% (inactive) in the assay with UO-31 renal; 11.1% (inactive) in the assay with TK-10 renal (10 µM unless noted); -43.1% (active) in the assay on ACHN renal; 49.2% (inactive) in the assay on CAKI-1 renal; 76.8% (inactive) in the assay with A498 renal; 15.7% (inactive) with HL-60(TB) leukemia.

Take `COc1ccc(/C=C\[N+](=O)[O-])cc1OC`: the growth with HT29 colon was 41.3% (inactive) and 24.7% (inactive); in the assay with SNB-75 CNS, 65.2% (inactive); in the assay with SNB-19 CNS it was 82.5% (inactive) and 63.1% (inactive); in the assay with U251 CNS, 56.2% (inactive) and 48.6% (inactive); in the assay on PC-3 prostate, 68.9% (inactive) and 77.1% (inactive); in the assay with SK-MEL-5 melanoma it was 72.6% (inactive) and 56.4% (inactive). Moreover, the growth with UACC-62 melanoma (10 µM unless noted) was 74.1% (inactive) and 50% (inactive); in the assay on LOX IMVI melanoma it was 2.99% (active) and -69.2% (active); in the assay on SK-MEL-28 melanoma, 50.4% (inactive); with SK-MEL-2 melanoma, 92% (inactive) and 92.7% (inactive); with EKVX NSCLC, 103% (inactive) and 76.3% (inactive); with SN12C renal, 81.4% (inactive). The growth was 33.1% (inactive) and 75.1% (inactive) with UO-31 renal; 85.9% (inactive) and 76.5% (inactive) with TK-10 renal (10 µM unless noted); 64.4% (inactive) and 79.1% (inactive) with ACHN renal; 63.1% (inactive) and 58.6% (inactive) with CAKI-1 renal; 44.3% (inactive) and 2.41% (active) in the assay with HL-60(TB) leukemia; 70.2% (inactive) and 27.2% (inactive) with CCRF-CEM leukemia.

On to `NC(=O)c1cc([N+](=O)[O-])c(Cl)c([N+](=O)[O-])c1Cl`, for which the growth was -63.9% (active) with HCT-15 colon; -88.4% (active) in the assay with HT29 colon; 65.1% (inactive) in the assay on SNB-75 CNS; 74% (inactive) in the assay with SNB-19 CNS; -81.5% (active) in the assay on U251 CNS; 46.7% (inactive) in the assay with PC-3 prostate. Besides, the growth in the assay on UACC-62 melanoma (10 µM unless noted) was 5.65% (active); in the assay with LOX IMVI melanoma, -50% (active); in the assay on SK-MEL-28 melanoma, 39.6% (inactive); with SK-MEL-2 melanoma it was -14.5% (active); in the assay on EKVX NSCLC it was 35.8% (inactive); in the assay with SN12C renal it was 18.8% (inactive). Also, the growth with UO-31 renal is -62.6% (active); in the assay with TK-10 renal (10 µM unless noted), -100% (active); in the assay with ACHN renal, -89.7% (active); with HL-60(TB) leukemia, -26.9% (active); with CCRF-CEM leukemia it was -23.5% (active).

As to `CC[C@@H](C)[C@@H]1NC(=O)C(NC(=O)C(CC(C)C)N(C)C(=O)C2CCCN2C(=O)C(C)O)C(C)OC(=O)C(Cc2ccc(OC)cc2)N(C)C(=O)C2CCCN2C(=O)C(CC(C)C)NC(=O)C(C)C(=O)C(C(C)C)OC(=O)C[C@H]1O` (some centres undefined), the growth in the assay with HCT-15 colon is -32.7% (active); in the assay with HT29 colon, -53.2% (active); in the assay with SNB-75 CNS, -95.7% (active); with SNB-19 CNS it was -44% (active); in the assay on U251 CNS it was -43.8% (active); with PC-3 prostate, -37.2% (active). In addition, the growth was -98.1% (active) in the assay with SK-MEL-5 melanoma; -68.9% (active) in the assay with UACC-62 melanoma (10 µM unless noted); -70.2% (active) in the assay on LOX IMVI melanoma; -52.4% (active) in the assay with SK-MEL-2 melanoma; -10.5% (active) with EKVX NSCLC; -33.2% (active) in the assay with UO-31 renal. Further, the growth in the assay on TK-10 renal (10 µM unless noted) was -15.3% (active); in the assay on ACHN renal, -70.5% (active); in the assay on CAKI-1 renal, -6.01% (active); in the assay on HL-60(TB) leukemia it was -25.2% (active); in the assay on CCRF-CEM leukemia it was -20.7% (active).
